# Only some compounds are listed: those with a hit (about 2.4% of all), similar ones and a draw of the others.
# Pol beta inh: qHTS Assay for Inhibitors of DNA Polymerase Beta | P06746 | Pol beta primer extension/strand displacement, fluorescence kinetic | Potency, µM (doses to about 114 µM), hits mostly inhibitors | actives 1.3% (n = 340,000)
#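 10 nM enzyme + cpd, 15 min RT; start with substrate 50 nM final; read 0 min and after 10 min RT. Corrected, normalized data; 4-parameter Hill curve fit.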
# Pol kappa inh: qHTS for Inhibitors of Polymerase Kappa; DNA polymerase kappa (Homo sapiens), Q9UBT6; purified Pol kappa, fluorescent DNA synthesis assay, 10 min; Potency, µM (titrated, usually from 107 µM), hits mostly inhibitors; actives 0.53% (n = 400,000)
#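 First, compounds were pin-transferred onto 10 nM Pol kappa. After 15 min at room temperature, substrate was added to 50 nM final. Fluorescence was then measured kinetically at 0 and 10 min.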
# Tb PGK inh: qHTS Assay to Find Inhibitors of Phosphoglycerate Kinase; Potency, µM (highest dose often 57.5 µM), usual class: inhibitors; AID 602233, 2012; actives 0.043% (n = 380,000); PGK/GAPDH coupled, Kinase-Glo luminescence, 60 min; note: nearly all actives have a fitted effect of over 60% in size
#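 Recombinant glycosomal PGK reaction used 1,3-bisphosphoglycerate generated in-well by GAPDH (100nM final) in 100mM TEA pH 7.6, 5mM MgCl2, 0.01% Tween-20. After 60 minutes at room temperature, ATP was read by Kinase-Glo Plus luminescence end-point.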
# POLI inh: qHTS for Inhibitors of Polymerase Iota | DNA polymerase iota (Homo sapiens), Q9UNA4 | Pol iota fluorescent replication assay, 10 min | Potency, µM (titrated, usually from 115 µM), hits mostly inhibitors | actives 1% (n = 390,000)
#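 Pol iota at 10 nM preincubated 15 min with compounds at room temperature; reaction started with fluorescent substrate, 50 nM final. Fluorescence read kinetically at 0 and 10 min; buffer-only wells as negative control.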
# POLH inh: qHTS for Inhibitors of Polymerase Eta; DNA polymerase eta (Homo sapiens), Q9Y253; recombinant Pol eta, fluorescent DNA replication assay; Potency, µM (highest dose often 114 µM), actives largely listed as inhibitors; actives 1.2% (n = 390,000); AID 588591, 2011
#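 Pol eta at 10 nM preincubated with compounds 15 min at room temperature; reaction started with fluorescent substrate (50 nM final) and read kinetically at 0 and 10 min.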
# FEN1 inh-1: qHTS Assay for the Inhibitors of Human Flap endonuclease 1 (FEN1). P39748. Recombinant FEN1 flap cleavage, fluorescence, 15 min. Potency, µM (highest dose often 114 µM), hits mostly inhibitors. actives 0.35% (n = 390,000); note: nearly all actives have a fitted effect of over 65% in size
#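 Compounds are tested as a concentration series against 10 nM FEN1; after a 15 min room-temperature preincubation, 50 nM substrate starts cleavage, with plate reads at 0 and 15 min. Normalized responses are fitted by a Hill equation.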
# FEN1 inh-2: qHTS Assay for the Inhibitors of FEN1: Confirmatory Assay for Cherry-picked Compounds. shares compounds with FEN1 inh-1. FEN1 flap cleavage, TAMRA/BHQ2 fluorogenic DNA substrate. Potency, µM, usual class: inhibitors. actives 79% (n = 880). AID 720498, 2013; note: nearly all actives have a fitted effect of over 60% in size
# Numbers stand for hits; 0 = inactive; ? = inconclusive; - = no result shown; [ ] = another dose, or the depositor's remark. Calls come from the whole dose curve; as a rule, active = well fitted curve in the direction sought with a large enough effect; inconclusive = small, poorly fitted or top-dose-only effect, or another doubt; inactive = no such curve, though single readings can be large; an effect the other way counts as inactive or inconclusive.
SMILES,Pol beta inh,Pol kappa inh,Tb PGK inh,POLI inh,POLH inh,FEN1 inh-1,FEN1 inh-2
CCCCCCCCCCCCCCCC(C)C1=NCCN1 (stereo unspecified),-,0,-,0,-,0,-
O=C(Cc1ccccc1)NC(c1ccco1)c1cc(Cl)c2cccnc2c1O (stereo unspecified),-,-,-,-,-,-,30
COC1=C/C(=C/c2c(N)n3nc(CC(=O)N4CCCC4)sc3nc2=O)C=CC1=O,0,?,0,?,0,0,-
COc1ccc(-c2cn3c(n2)sc2cc(C(=O)NCCCN4CCCCC4)ccc23)cc1,0,0,0,0,?,0,67
c1ccc2c(c1)-c1cccc3cncc-2c13,-,0,0,0,0,?,?
COc1cc(/C=N/NC(=O)c2cccc(C(=O)N/N=C/c3ccc(O)c(OC)c3)n2)ccc1O,?,0,0,?,?,?,1.3
O=C(O)c1cccc2c1C(=O)c1ccccc1-2,0,0,0,0,0,0,-
O=C(NC1CC(=O)N(c2ccc(F)cc2)C1)c1cc2ccccc2o1 (stereo unspecified),0,0,0,0,0,0,-
Cn1c(N)c(C(=O)CSc2nnc(-c3c[nH]c4ccccc34)n2C2CC2)c(=O)[nH]c1=O,-,0,0,40µM,?,20µM,43
Nc1ncnc2c1ncn2[C@@H]1O[C@H](COP(=O)(O)OP(=O)(O)OC[C@H]2OC(O)[C@H](O)[C@@H]2O)[C@@H](O)[C@H]1O (stereo partly specified),-,0[19.4 µM],-,-,-,-,-
COc1cccc(NC(=O)C2CCN(S(=O)(=O)c3c(C)noc3/C=C/c3cccs3)CC2)c1,0,0,0,?,0,0,-
COc1ccc(Nc2c3ccccc3nc3ccccc23)cc1,?,0,0,?,0,?,30
COc1cc(-c2nn3c(-c4ccco4)nnc3s2)cc(OC)c1OC,0,-,-,-,-,-,-
COc1ccc(Nc2nc(N3CCCC3)c3ccccc3n2)cc1,35µM,0,0,?,0,?,34
Cn1c(=O)c(C(=O)Nc2ncccc2O)c(O)c2ccccc21,0,0,0,0,0,50µM,60
CN(C)CCNc1ccc(CO)c2sc3ccc(O)cc3c(=O)c12,-,?,0,79µM,?,22µM,17
O=C(ONC(=O)C1CCCCC1C(=O)NOC(=O)c1ccccc1)c1ccccc1 (stereo unspecified),-,0,0,0,0,18µM,13
NS(=O)(=O)c1ccc(N=Nc2c(O)c(C(=O)O)cc3ccccc23)cc1,35µM,0,0,?,40µM,?,?

# Screening results: PubChem BioAssay, National Center for Advancing Translational Sciences (NCATS)
